Shown are actives, neighbours in structure and some others; about 19% of the full set was active somewhere.
KB-V1 MDR tox: qHTS assay for MDR1-selective chemotherapeutics: Primary screen using the drug-selected MDR subline cells KB-V1; KB-V1 MDR cells viability, CellTiter-Glo, 72 h; Potency, µM (top dose mostly 46.1 µM), most hits filed as cytotoxic; 400,000 tested, 3.4% active; further: nearly all actives have a fitted effect of over 60% in size
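Following 72 h at 37 degrees C with compound, KB-V1 cell viability was read by CellTiter-Glo luminescence, medium being phenol-red-free DMEM plus 10% FBS; concentration-response parameters came from normalized, curve-fitted qHTS data.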
HT1080 IDH1KD tx: qHTS for induction of synthetic lethality in tumor cells producing 2HG: qHTS for the HT-1080-IDH1KD cell line; 360,000 tested, 2% active; HT-1080 IDH1 knockdown viability, ATP luminescence, 48 h; AID 686971, 2013; Potency, µM (highest dose often 46.1 µM), usual class: cytotoxic
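Assay cells: HT-1080 with IDH1 knockdown, 750 per well, RPMI/5% FBS. Exposure: 48 h at 37 °C following 2 h pre-incubation. Read: CellTiter-Glo luminescence; fitted concentration-response, curve class assigned.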
HT1080NT lethal: qHTS for induction of synthetic lethality in tumor cells producing 2HG: qHTS for the HT-1080-NT fibrosarcoma cell line. HT-1080-NT fibrosarcoma viability, CellTiter-Glo ATP luminescence, 48 h. AID 686970, 2013. 360,000 tested, 1.6% active. Potency, µM (top dose mostly 46.1 µM), usual class: cytotoxic;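 further: NT is the 2HG producing partner of a matched IDH1 knockdown line; nearly all actives have a fitted effect of over 55% in size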
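HT-1080-NT; 750 cells/well; 5% FBS RPMI; 48 h compound, 37 degrees C; CellTiter-Glo luminescence; curve fitting and curve-class assignment.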
TDP1 cell noCPT: qHTS for Inhibitors of human tyrosyl-DNA phosphodiesterase 1 (TDP1): qHTS in cells in absence of CPT. DT40 Tdp1-/- hTDP1 cells, no CPT, ATP luminescence, 48 h. Potency, µM (doses to about 46.2 µM), actives largely listed as inhibitors. 420,000 tested, 15% active; further: nearly all actives have a fitted effect of over 55% in size
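Camptothecin absent (DMSO only). Human TDP1-complemented DT40 knockout cells, 400 cells/well, 37 °C for minimum 48 hr; ATP measured via CellTiter-Glo, 30 min dark incubation, luminescence.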
TDP1 cell CPT: qHTS for Inhibitors of human tyrosyl-DNA phosphodiesterase 1 (TDP1): qHTS in cells in presence of CPT | 420,000 tested, 12% active | Potency, µM (top dose mostly 46.2 µM), usual class: inhibitors | chicken DT40 Tdp1-/-;hTDP1 cells + 20 nM CPT, ATP luminescence, 48 h; further: nearly all actives have a fitted effect of over 55% in size
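Chicken DT40 Tdp1-/- cells complemented with human TDP1, 400 cells/well, exposed to compounds plus 20 nM camptothecin for at least 48 h at 37 C; viability read as ATP content by CellTiter-Glo luminescence.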
KB-3-1 cytotox: qHTS assay for MDR1-selective chemotherapeutics: Primary screen using the parental adenocarcinoma cell KB-3-1; 400,000 tested, 1.4% active; Potency, µM (highest dose often 46.1 µM), actives largely listed as cytotoxic; KB-3-1 viability, CellTiter-Glo ATP luminescence, 72 h; further: nearly all actives have a fitted effect of over 60% in size
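Viability of parental KB-3-1 cells, measured by CellTiter-Glo luminescence, followed a 72 h incubation at 37 °C with pinned compounds in phenol-red-free DMEM containing 10% FBS.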
A number is an active result; - = inactive; ? = inconclusive; . = not tested or not shown. The call rests on the fitted dose curve; in most records, active means well fitted curve in the direction sought with a large enough effect; inconclusive means small, poorly fitted or top-dose-only effect, or another doubt; inactive means no such curve, though single readings can be large; an effect the other way counts as inactive or inconclusive.

SMILES	KB-V1 MDR tox	HT1080 IDH1KD tx	HT1080NT lethal	TDP1 cell noCPT	TDP1 cell CPT	KB-3-1 cytotox
Cc1ccc(S(=O)(=O)NNC(=O)c2ccccc2O)cc1	-	-	-	-	-	-
COc1ccc(C2OC3=C(Nc4cc(C)c(C)cc4N3)C2=O)cc1 (configuration not stated)	-	-	-	-	-	-
CCOC(=O)CC1(C)Oc2ccccc2N1S(=O)(=O)c1ccc(C)cc1 (configuration not stated)	-	-	-	?	21µM	-
CCCCn1nc2cc(C(=O)NCc3ccccc3)ccc2c1OCC	-	-	-	?	?	-
Cc1ccc(S(=O)(=O)N[C@H](C(=O)NC2CCC(C)CC2)C(C)C)cc1 (some centres not stated)	-	-	-	18.4µM	?	-
Cc1ccc(OCCn2cc(Br)c(=O)[nH]c2=O)cc1	-	-	-	-	-	-
O=C(OCc1ccccc1)N1CCC2CC1c1ccc(N3CCNCC3)cc12 (configuration not stated)	-	-	?	7.31µM	9.2µM	-
Cc1ccc(CCNC(=O)c2cc(S(=O)(=O)N3CCCC3)cn2C)cc1	-	-	-	-	-	-
COc1ccc(S(=O)(=O)N(C)C[C@H]2Oc3cc(Br)ccc3S(=O)(=O)N([C@H](C)CO)C[C@H]2C)cc1	?	-	-	21µM	?	-
O=C(C[n+]1csc2ccccc21)c1ccc(I)cc1	-	.	.	11µM	?	-
COc1ccccc1C(=O)NNC(=O)c1nn(Cc2ccccc2)c(=O)c2ccccc12	?	?	-	?	21µM	-
C=C(NC(=O)C(=C)NC(=O)c1csc(C2=NC3c4csc(n4)C4NC(=O)c5csc(n5)C(C(C)(O)C(C)O)NC(=O)C5CSC(=N5)/C(=C/C)NC(=O)C(C(C)O)NC(=O)c5csc(n5)C3(CC2)NC(=O)C(C)NC(=O)C(=C)NC(=O)C(=C)NC(=O)C(C(C)C)NC2C=Cc3c(C(C)O)cc(nc3C2O)C(=O)OC4C)n1)C(N)=O (configuration not stated)	?	5.2µM	?	0.92µM	1µM	?
CC(C)(C)c1ccc(C(=O)NCC(c2cccs2)S(=O)(=O)c2cccs2)cc1 (configuration not stated)	-	.	.	?	?	-
NS(=O)(=O)c1ccc(NC(=O)CN2CCN(Cc3ccccc3)CC2)cc1	-	-	-	-	-	-
S=C(NCc1ccc(Cl)cc1)NCc1ccccn1	-	-	-	-	-	-
COc1ccc(NC(=O)c2ccc(COc3ccccc3OC)o2)cc1OC	-	-	-	23.1µM	14.6µM	-
Cc1cccc(NC(=O)Nc2c(C)n(C)n(-c3ccccc3)c2=O)c1C	-	-	-	-	-	-
CCOCCCNC(=O)CCC(=O)NNc1nc2ccccc2c2nc(-c3ccccc3)nn12	-	-	-	12µM	?	-
COc1ccccc1N1CCN(C(=O)C2CCN(S(=O)(=O)c3ccc4c(c3)CC(C)N4C(C)=O)CC2)CC1 (configuration not stated)	-	-	-	11.6µM	?	-
OCCNC(=S)NC1CCCCC1	-	-	-	-	-	-
COC(=O)/C=C/c1ccc2c(c1)S(=O)(=O)N(C1CCCC1)[C@H]2CC(=O)OC	?	.	.	?	0.63µM	-
CCc1ccccc1NC(=O)Cn1cccc1C1=NC(c2ccccc2)CO1 (configuration not stated)	?	16.4µM	?	-	-	-
CC(C)(C)OC(=O)N1CCN(C(=O)c2ncn(Cc3ccccc3)c2C(=O)N2CCN(C(=O)OC(C)(C)C)CC2)CC1	-	-	-	-	-	-
CCCCN(CCCC)Cc1cc(=O)oc2cc(OC)c(Cl)cc12	-	-	-	?	?	-
Cc1nn(Cc2ccccc2Cl)c(C)c1NC(=O)c1nc2ncccn2n1	-	-	-	13µM	13µM	-
SMILES	KB-V1 MDR tox	HT1080 IDH1KD tx	HT1080NT lethal	TDP1 cell noCPT	TDP1 cell CPT	KB-3-1 cytotox
O=C1C2C3C=CC(C3)C2C(=O)N1c1cccc2cccnc12 (configuration not stated)	-	-	-	?	-	-
C=CCn1c(SCC(=O)Nc2c(C)n(C)n(-c3ccccc3)c2=O)nc2sc(C)c(-c3ccccc3)c2c1=O	-	-	-	?	29.1µM	-
O=C(c1ccc2ccccc2c1O)N1CCCCC1	-	-	-	?	?	-
Cc1cc(-c2nn(-c3ccccc3)cc2/C=C2\SC(N)=NC2=O)ccc1OC(C)C	16µM	-	-	?	?	?
COc1cccc(NC(=O)CCC2CCN(Cc3nccs3)CC2)c1	-	-	-	-	-	-
CCOc1ccc(OCCC(=O)OCC(=O)N2CCN(S(=O)(=O)c3ccc(C)cc3)CC2)cc1	-	-	?	15µM	15µM	-
COc1ccc(-c2c(=O)n(OC)c3ccccc3[n+]2[O-])cc1OC	-	-	-	15µM	12µM	-
